Hits are enriched below; roughly 31% of the tested compounds scored in any of these assays.
CYP2C19 inh – blocks human cytochrome P450 2C19; CYP2C19 Supersomes, luciferin-H EGE luminescence, 30 min; P33261; hit rate 21% among 96,000; inhibition, % at 5 µM;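 active = CYP2C19 inhibition above a set limit at 5 µM in the primary screen, cut at about 50% in these data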;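 note: plate controls were negative control wells for no effect and 2.5 mM tranylcypromine positive control for full effect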
CYP2C19 activ – increases human CYP2C19 enzyme activity | AID 1025 | 96,000 tested, under 10 active | recombinant CYP2C19, luciferin-H EGE luminescence; active compounds read high; 0 = fully inhibited enzyme, 1 = untreated enzyme | P33261 | activation factor at 5 µM;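 active = activation factor of at least 2 at 5 µM in the primary screen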;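 note: 0 = wells with 2.5 mM tranylcypromine and 1 = vehicle-only wells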
CYP2C9 activ – increases human cytochrome P450 2C9 activity; P11712; recombinant CYP2C9, luciferin-H conversion, luminescence; active compounds read high; factor 1 = untreated enzyme, 0 = blocked; activation factor at 5 µM; hit rate 1.4% among 96,000;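 active = activation factor of 2 or more for CYP2C9 at a 5 µM dose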;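 note: 0 = sulfaphenazole-blocked wells and 1 = vehicle-only wells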
Target sequence (P11712 whole entry, looked up): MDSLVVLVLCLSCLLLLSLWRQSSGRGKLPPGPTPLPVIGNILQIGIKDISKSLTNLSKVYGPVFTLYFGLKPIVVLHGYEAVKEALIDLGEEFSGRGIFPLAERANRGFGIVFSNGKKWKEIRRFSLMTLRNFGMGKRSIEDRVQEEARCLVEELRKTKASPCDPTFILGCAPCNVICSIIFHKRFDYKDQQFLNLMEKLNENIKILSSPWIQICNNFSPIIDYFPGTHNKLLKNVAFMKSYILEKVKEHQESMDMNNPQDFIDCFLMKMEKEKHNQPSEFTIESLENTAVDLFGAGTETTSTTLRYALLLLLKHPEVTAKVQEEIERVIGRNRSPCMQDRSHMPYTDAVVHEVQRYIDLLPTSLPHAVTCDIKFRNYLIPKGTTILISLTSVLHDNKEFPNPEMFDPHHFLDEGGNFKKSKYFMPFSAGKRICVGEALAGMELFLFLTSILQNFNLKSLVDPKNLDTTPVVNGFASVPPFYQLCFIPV
CYP2C9 inhib – blocks human cytochrome P450 2C9; P11712; CYP2C9 Supersomes, luciferin-H conversion, luminescence; inhibition, % at 5 µM; hit rate 20% among 96,000; AID 777;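 active = blocking of liver enzyme CYP2C9 beyond about 50% at 5 µM, limit read from the data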
* marks the source's active call; other numbers are inactive results.

Screening CCOC(=O)c1c(C)oc2ccc(NS(=O)(=O)c3cccs3)cc12 returned CYP2C19 inh 64*, CYP2C19 activ 0.4, CYP2C9 activ 0.2 and CYP2C9 inhib 79*.
O=C(CSc1ccc2nnc(-c3ccccc3)n2n1)NCc1ccc2c(c1)OCO2 was read as CYP2C19 inh 8, CYP2C19 activ 0.9, CYP2C9 activ 0.7 and CYP2C9 inhib 29.
CCC1CCCCN1C(=O)N[C@@H](Cc1ccccc1)C(=O)O (some centres not stated) was read as CYP2C19 inh -2, CYP2C19 activ 1, CYP2C9 activ 1.1 and CYP2C9 inhib -10.
For CCn1c(C)cc2c(c1=O)C(c1ccc3c(c1)OCO3)C(C#N)=C(N)O2 (configuration not stated) the results were CYP2C19 inh 11, CYP2C19 activ 0.9, CYP2C9 activ 0.9 and CYP2C9 inhib 7.
CCCCC(=O)NC(NC(=S)N1CCOCC1)C(Cl)(Cl)Cl (configuration not stated) was read as CYP2C19 inh 44, CYP2C19 activ 0.6, CYP2C9 activ 1.2 and CYP2C9 inhib -23.
Screening COCCNC(=O)CN(C(=O)CCC(=O)Nc1ccccn1)c1ccc(F)cc1 returned CYP2C19 inh 22, CYP2C19 activ 0.8, CYP2C9 activ 1 and CYP2C9 inhib 3.
`COc1ccc(Cl)cc1N(CC(=O)Nc1ccccc1SC)S(C)(=O)=O` gave CYP2C19 inh 92*, CYP2C19 activ 0.1, CYP2C9 activ 0.1 and CYP2C9 inhib 86*.
COc1ccc(C(=O)N2CCc3cc(OC)c(OC)cc3C2c2cccc([N+](=O)[O-])c2)cc1OC (configuration not stated) was read as CYP2C19 inh 19, CYP2C19 activ 0.8, CYP2C9 activ 0.3 and CYP2C9 inhib 69*.
For Cc1ccc2cc(C(c3nnnn3C(C)(C)C)N3CCCC3)c(=O)[nH]c2c1C (configuration not stated) the results were CYP2C19 inh 18, CYP2C19 activ 0.8, CYP2C9 activ 0.7 and CYP2C9 inhib 30.
Cc1cccc(/C=N/NC(=O)C(C)Nc2cccc3ccccc23)n1 (configuration not stated) was read as CYP2C19 inh 71*, CYP2C19 activ 0.3, CYP2C9 activ 0.9 and CYP2C9 inhib 8.
For Cc1cccc2nc(CSc3nnc4ccccn34)cn12 the results were CYP2C19 inh 13, CYP2C19 activ 0.9, CYP2C9 activ 1.1 and CYP2C9 inhib -10.
For COc1ccccc1C1(O)CC2CCC(C1)N2S(=O)(=O)c1ccc(C(C)=O)cc1 (configuration not stated) the results were CYP2C19 inh 30, CYP2C19 activ 0.7, CYP2C9 activ 1.2 and CYP2C9 inhib -19.
Screening COC(=O)c1c(N)sc2c1CCN(c1ncc(C(F)(F)F)cc1Cl)C2 returned CYP2C19 inh 36, CYP2C19 activ 0.6, CYP2C9 activ 0.7 and CYP2C9 inhib 29.
For CC(=O)Nc1ccc(S(=O)(=O)n2cnc3ccccc32)cc1 the results were CYP2C19 inh 31, CYP2C19 activ 0.7, CYP2C9 activ 0.9 and CYP2C9 inhib 13.
For O=C(NC1CCCCCC1)C1CCCN(S(=O)(=O)c2cnc[nH]2)C1 (configuration not stated) the results were CYP2C19 inh 83*, CYP2C19 activ 0.2, CYP2C9 activ 0.5 and CYP2C9 inhib 45.
`O=C(Nc1ccccc1C(=O)NC(Cc1ccccc1)C(=O)NC1CCCCCC1)c1ccccc1` (configuration not stated) gave CYP2C19 inh 45, CYP2C19 activ 0.6, CYP2C9 activ 0.3 and CYP2C9 inhib 71*.
Screening CCOC(=O)c1sc(NC(=O)CSc2nnc(C)s2)c(C(=O)OCC)c1C returned CYP2C19 inh 62*, CYP2C19 activ 0.4, CYP2C9 activ 0.1 and CYP2C9 inhib 88*.
CCOC(=O)c1ccc(NC(=O)COC)cc1 was read as CYP2C19 inh 23, CYP2C19 activ 0.8, CYP2C9 activ 0.8 and CYP2C9 inhib 16.
`CC(C)(C)C1CCc2c(sc(N)c2C(N)=O)C1` (configuration not stated) gave CYP2C19 inh 63*, CYP2C19 activ 0.4, CYP2C9 activ 0.5 and CYP2C9 inhib 47.
`CCN(C(=O)c1ccccc1Cl)c1ccccc1` gave CYP2C19 inh 62*, CYP2C19 activ 0.4, CYP2C9 activ 1 and CYP2C9 inhib 4.
`O=c1nc2sc3ccccc3n2c(=O)n1-c1cccc(Cl)c1` gave CYP2C19 inh 68*, CYP2C19 activ 0.3, CYP2C9 activ 0.7 and CYP2C9 inhib 28.
`O=C(OCc1nnc(-c2ccccc2)o1)c1ccc2c(c1)OCCO2` gave CYP2C19 inh 39, CYP2C19 activ 0.6, CYP2C9 activ 0.4 and CYP2C9 inhib 58*.
